# ATXN viability – Viability Counterscreen for Primary qHTS for Inhibitors of ATXN expression | S2 cells (HEK-293 line with an ATXN2-luciferase reporter) viability, CellTiter-Fluor protease fluorescence, 24 h | 400,000 tested, 0.49% active | Potency, µM (titrated, usually from 56.7 µM), actives largely listed as cytotoxic | AID 651635, 2014; note: nearly all actives have a fitted effect of over 40% in size
# ATXN2 expr inh – Primary qHTS for Inhibitors of ATXN expression | HEK-293 ATXN2-luciferase reporter, luminescence, 24 h | 360,000 tested, 0.72% active | Potency, µM (titrated, usually from 57 µM), without a hit: at the highest dose activity change, negative = inhibition, actives largely listed as inhibitors; note: % is set by controls: 0 for no effect and ±100 for the full control effect; nearly all actives have a fitted effect of over 55% in size
#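 ATXN2-luciferase reporter cells (luciferase flanked by upstream and downstream ATXN2 gene portions) were treated 24 h at 37 °C with compounds at up to 57 uM. SteadyGlo luminescence gave expression; GF-AFC fluorescence gave viability.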
# TGFb inhibitor – qHTS for Inhibitors of TGF-b | HepG2 CAGA-GFP TGF-b/SMAD3 reporter, GFP fluorescence, 18 h; TGF-beta stimulated, 500 pg/mL final | 410,000 tested, 1.2% active | Potency, µM (highest dose often 46.1 µM), for the others: at the highest dose activity, negative = inhibition, hits mostly inhibitors; note: % is set by controls: 0 for no effect and ±100 for the full control effect; nearly all actives have a fitted effect of over 65% in size
#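 Per well, imaged GFP fluorescence of HEPG2 CAGA-GFP cells gives the signal; cells get compound, then TGF-beta (500 pg/mL final), 18 h at 37 degrees C; %Activity versus -TGF-beta and +DMSO controls.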
# HT1080-NT tox – qHTS for induction of synthetic lethality in tumor cells producing 2HG: qHTS for the HT-1080-NT fibrosarcoma cell line | HT-1080-NT fibrosarcoma viability, CellTiter-Glo ATP luminescence, 48 h | Potency, µM (top dose mostly 46.1 µM), without a hit: at the top dose activity, negative = less viability, most hits filed as cytotoxic | 360,000 tested, 1.6% active;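 note: NT is the 2HG producing partner of a matched IDH1 knockdown line; 0% = DMSO-treated cells and -100% = media-only wells without cells; nearly all actives have a fitted effect of over 55% in size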
#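 Toxicity toward the 2HG-producing NT line was scored as %Activity, normalised to DMSO and no-cell wells, from CellTiter-Glo luminescence after 48 hours' treatment.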
# HT1080 IDH1KD tx – qHTS for induction of synthetic lethality in tumor cells producing 2HG: qHTS for the HT-1080-IDH1KD cell line | 360,000 tested, 2% active | Potency, µM (series often up to 46.1 µM), inactives show at the highest dose activity, negative = toxicity, usual class: cytotoxic | HT-1080 IDH1 knockdown viability, ATP luminescence, 48 h;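 note: 0% = DMSO wells and -100% = cell-free medium wells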
#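 Assay cells: HT-1080 with IDH1 knockdown, 750 per well, RPMI/5% FBS. Exposure: 48 h at 37 °C following 2 h pre-incubation. Read: CellTiter-Glo luminescence; fitted concentration-response, curve class assigned.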
# HepG2 tox – qHTS for Inhibitors of TGF-b: Cytotox Counterscreen. HepG2 CAGA-GFP viability, ATP luminescence, 18 h. Potency, µM (titrated, usually from 46.1 µM), without a hit: top-dose activity change, negative = cytotoxicity, hits mostly cytotoxic. 410,000 tested, 0.76% active
#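 HepG2 CAGA-GFP cells (1000/well, DMEM with 1% FBS) received compound, then TGF-beta at 500 pg/mL final, and were incubated 18 hours at 37 degrees C. Viability was read by CellTiter-Glo luminescence. Media-only wells were set as complete cell-killing and DMSO as no toxicity.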
# An asterisk follows results filed as active; i = inactive; ? = inconclusive; · = no result given; [ ] = remark or other dose. An excerpt weighted towards active compounds, which were near 3.9% of everything screened. Calls come from the whole dose curve; as a rule, active = well fitted curve in the direction sought with a large enough effect; inconclusive = small, poorly fitted or top-dose-only effect, or another doubt; inactive = no such curve, though single readings can be large; an effect the other way counts as inactive or inconclusive. Potency is the fitted concentration of half-maximal effect.
SMILES,ATXN viability,ATXN2 expr inh,TGFb inhibitor,HT1080-NT tox,HT1080 IDH1KD tx,HepG2 tox
O=C(Nc1ccccc1)c1ccc(CN2CCC(Cc3ccccc3)CC2)cc1,i,-18%,0%,-2%,0%,1%
CC(C)OCCCn1c(=O)c2ccccc2n2c(-c3cc(Cl)ccc3O)nnc12,i,4%,-22%,·,·,-22%
Cc1ccc(-n2nnnc2CNC(=O)C(C)(C)C)cc1C,·,·,7%,·,·,0%
CSc1nc2ccccc2cc1/C=C(\C#N)c1cccc(Cl)c1,i,-16%,7%,4.6µM*,4.6µM*,-8%
CCCCn1c(Nc2ccccc2)nc2ccccc21,i,0%,17%,-2%,0%,-13%
COc1cc(/C=N/N=C(/N)c2nonc2N)cc(Br)c1OCc1cccc(C)c1,i,-23%,?,?,?,-76%
Cn1c(=O)[nH]c(=O)c2c1nc(CN1CCN(c3cccc(Cl)c3)CC1)n2CCc1ccccc1,i,-17%,?,?,?,-51%
CCCC(=O)NC(c1ccc(N(C)C)cc1)c1ccc2cccnc2c1O (stereo not given),i,?,2.5µM*,?,?,-52%
Cc1cnc(-n2ncc(C(=O)NCc3ccncc3)c2C(C)C)nc1-c1ccc(F)cc1,i,·,·,·,·,·
COc1cc2c(C(=O)N3CCN(c4cccc(C)c4)C(C)C3)cn(CC(C)C)c(=O)c2cc1OC (stereo not given),?,-25%,?,·,·,5%
CCOC(=O)c1ccc(N2C(=O)c3[nH]nc(-c4ccc(OC)cc4)c3C2c2ccc(C)cc2)cc1 (stereo not given),?,?,25µM*,·,·,-46%
O=C(CNc1ccccc1)N/N=C/c1ccc([N+](=O)[O-])o1,i,?,?,-25%,-21%,11µM*
C/C(=N/NC(=O)c1ccncc1)c1ccc(NC(=O)c2ccc(Cl)cc2Cl)cc1,i,31%,0%,1%,7%,8%
CCOC(=O)[C@]12CCC=C1N(Cc1ccc3c(c1)OCO3)C(=O)[C@H](CC(=O)NCc1ccccc1)C2,i,-8%,·,-13%,23µM*,·
OC(CNCc1ccccc1)c1ccccc1 (stereo not given),i,-11%,3%,2%,14%,-2%
Cc1ccc(C(C)C)c(OCC(=O)Nc2ccc3c(c2)nc(CCN2CCCCC2)n3C)c1,·,?,?,21µM*,16µM*,-108%
Cc1ccc(-n2nc3c(N4CCC(C(=O)NCCc5cccs5)CC4)nnc(C)c3c2C)cc1,?,?,?,?,16µM*,-26%
O=C(C1=NNCC1c1ccccc1)C1CO1 (stereo not given),i,5%,-6%,-10%,0%,-21%
CCOC(=O)/C(=C\c1cccnc1)C(=O)c1cc(C(C)=O)c(Nc2ccccc2)s1,4.5µM*,3.5µM*,2.8µM*,5.8µM*,4.1µM*,-89%
CC(=O)Nc1cccc(-c2ccnc3c2CC(C)(C(=O)Nc2ccc(Cl)cc2)O3)c1 (stereo not given),?,?,-1%,9.2µM*,4.1µM*,-6%
CCOC(=O)c1sc(NC(=O)c2ccc(C)o2)nc1C,i,8%,?,?,?,5µM*
C=C(C)c1cccc(C(C)(C)NC(=O)Nc2cc(C)ccn2)c1,?,-1%,11µM*,-5%,-13%,-17%
COC(=O)C1CCN(Cc2ccc3c(c2)CN(C(=O)c2cc(C4CC4)on2)CCO3)CC1,i,·,·,·,·,·
CCOC(=O)c1cc(-c2ccc(OC)cc2)n(CCC(=O)Nc2cccc(C(C)=O)c2)c1C,·,·,-5%,·,·,-23%
CN(C)C1(CNC(=O)C2CCC(=O)N(Cc3ccc(Cl)cc3)C2)CCCCC1 (stereo not given),i,·,2%,8%,3%,14µM*
SMILES,ATXN viability,ATXN2 expr inh,TGFb inhibitor,HT1080-NT tox,HT1080 IDH1KD tx,HepG2 tox
Oc1cccc(C(O)CNCc2ccc(OCc3ccc(Cl)cc3Cl)cc2)c1 (stereo not given),i,-14%,?,23µM*,16µM*,-167%
CCCC[C@@H](CN[C@H](C)CNC)NCC1CCC(C(C)(C)C)CC1 (stereo not given in full),32µM*,35µM*,?,?,18µM*,18µM*
COc1ccc(Cl)cc1NC(=O)Cn1cnc2c1c(=O)n(C)c(=O)n2C,i,2%,?,·,·,-31%
CC(=O)NN1C(=O)c2ccc3c4c(ccc(c24)C1=O)C(=O)N(NC(C)=O)C3=O,·,·,7.9µM*,-14%,0%,10µM*
CC(C)C(NS(C)(=O)=O)c1nnc2n1CCN(Cc1ccc(Cl)cc1)CC2 (stereo not given),i,·,·,·,·,·
CC(Oc1ccccc1)C(=O)Nc1ccccc1C(=O)OCc1cc(=O)n2nc(C(C)C)sc2n1 (stereo not given),·,·,-1%,·,·,-1%
COc1ccc(CN=C2NN=C(c3ccc(Cl)cc3)CS2)cc1,i,32%,-11%,18%,24%,10%
O=C1C[C@H]2C=CCc3cccc(c32)CN1Cc1cccc(F)c1,·,·,-19%,·,·,-17%
CCOc1ccc(N(CC(=O)Nc2ccc(C)c(C)c2)S(=O)(=O)c2c(C)noc2C)cc1,i,-24%,?,·,·,-20%
CCOC(=O)c1c(CSc2ccccc2)n(C)c2cc(Br)c(O)c(CN(C)C)c12,i,?,?,?,?,-25%
c1ccc(N2CCN(c3nc(NCc4ccco4)c4ccccc4n3)CC2)cc1,?,?,?,16µM*,18µM*,-60%
COCCn1c(C)cc(C2=NNC(=NC3CC3)SC2)c1C,?,0.21µM*,8%,?,?,10µM*
COc1cccc(Nc2nc(C(N)CCc3ccccc3)cs2)n1 (stereo not given),?,28µM*,?,?,?,-91%
COc1cc([N+](=O)[O-])cc(/C=N/NC(=O)c2cc(C)nc3ccccc23)c1O,i,·,-10%,?,13µM*,-43%
Cc1cc(-c2ccc(C)c(S(=O)(=O)Nc3cccc(C#N)c3)c2)on1,·,·,?,·,·,-22%

# Bioassay records (PubChem)
